A selection: hits, their analogues and other compounds. The true share with any hit is near 19%.
TDP1 cell noCPT – qHTS for Inhibitors of human tyrosyl-DNA phosphodiesterase 1 (TDP1): qHTS in cells in absence of CPT | DT40 Tdp1-/- hTDP1 cells, no CPT, ATP luminescence, 48 h | Potency, µM (highest dose often 46.2 µM), without a hit: at the highest dose activity change, negative = growth inhibition, usual class: inhibitors | actives 15% (n = 420,000); further: nearly all actives have a fitted effect of over 55% in size
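Chicken DT40 Tdp1-/- cells stably complemented with human TDP1 were seeded at 400 cells/well with DMSO in place of 20 nM camptothecin. After compound pinning, cells grew at least 48 hr at 37 °C; viability read by CellTiter-Glo luminescence.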
DT40 TDP1 CPT – DT40-hTDP1 cell growth loss with CPT; chicken DT40 Tdp1-/-;hTDP1 cells + 20 nM CPT, ATP luminescence, 48 h; Potency, µM (series often up to 46.2 µM), for inactives: top-dose activity change, negative = growth inhibition, hits mostly inhibitors; actives 12% (n = 420,000); further: nearly all actives have a fitted effect of over 55% in size
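Cell growth measured by CellTiter-Glo luminescence after a minimum 48 h, 37 C compound exposure with 20 nM CPT in Tdp1-knockout DT40 cells stably expressing hTDP1, seeded 400/well; qHTS titration format.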
KB-3-1 tox – kills parental KB-3-1 adenocarcinoma cells | KB-3-1 viability, CellTiter-Glo ATP luminescence, 72 h | Potency, µM (doses to about 46.1 µM), actives largely listed as cytotoxic | actives 1.4% (n = 400,000); further: nearly all actives have a fitted effect of over 60% in size
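Screening of KB-3-1 cells (DMEM, 10% FBS, phenol-red free) ran from lowest to highest compound concentration; after 72 h at 37 °C viability was read luminescently and curves fitted.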
HT1080-NT tox – kills 2HG-producing HT-1080-NT fibrosarcoma cells. HT-1080-NT fibrosarcoma viability, CellTiter-Glo ATP luminescence, 48 h. Potency, µM (doses to about 46.1 µM), for the others: top-dose activity, negative = less viability, most hits filed as cytotoxic. actives 1.6% (n = 360,000). AID 686970;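 further: NT is the 2HG producing partner of a matched IDH1 knockdown line; 0% = DMSO-treated cells and -100% = media-only wells without cells; nearly all actives have a fitted effect of over 55% in size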
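Luminescent CellTiter-Glo readout after 48 hours of compound exposure at 37 degrees C defined viability of HT-1080-NT cells. Activity was normalized to DMSO wells and cell-free media wells; concentration-response curves were fitted and assigned curve classes.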
KB-V1 MDR tox – KB-V1 MDR subline cytotoxicity; KB-V1 MDR cells viability, CellTiter-Glo, 72 h; Potency, µM (doses to about 46.1 µM), most hits filed as cytotoxic; actives 3.4% (n = 400,000); AID 1347076; further: nearly all actives have a fitted effect of over 60% in size
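KB-V1 MDR subline cells in DMEM (phenol-red free, 10% FBS) exposed to compounds in qHTS concentration series for 72 h at 37 degrees C. Viability read by CellTiter-Glo luminescence; concentration-effect curves fitted after normalization and correction.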
HT1080 IDH1KD tx – kills HT-1080 cells with IDH1 knockdown | HT-1080 IDH1 knockdown viability, ATP luminescence, 48 h | Potency, µM (series often up to 46.1 µM), without a hit: top-dose activity, negative = toxicity, actives largely listed as cytotoxic | actives 2% (n = 360,000) | AID 686971;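 further: 0% = DMSO wells and -100% = cell-free medium wells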
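CellTiter-Glo luminescence after 48 h compound exposure at 37 degrees C of IDH1-knockdown HT-1080 cells in 5% FBS RPMI. %Activity scaled between DMSO wells and cell-free media wells, with curves fitted and assigned curve classes.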
* marks the source's active call; other numbers are inactive results; i = inactive; ? = inconclusive; / = not tested or not shown; [ ] = dose if it differs, or a comment. The call rests on the fitted dose curve; in most records, active means well fitted curve in the direction sought with a large enough effect; inconclusive means small, poorly fitted or top-dose-only effect, or another doubt; inactive means no such curve, though single readings can be large; an effect the other way counts as inactive or inconclusive. Unless noted, on the % scale 0 is the no-effect control and ±100 the full control effect; potency means the concentration at half of the fitted maximal effect.

SMILES	TDP1 cell noCPT	DT40 TDP1 CPT	KB-3-1 tox	HT1080-NT tox	KB-V1 MDR tox	HT1080 IDH1KD tx
O=[N+]([O-])c1cc([N+](=O)[O-])c2cccnc2c1Oc1ccccc1O	1.84µM*	2.59µM*	i	-16.7%	?	-2.3%
CC1=CC(Cc2ccccc2)N(C)C(C(N)=O)C1 (centres undefined)	-17.2%	-14.8%	i	?	i	27.6%
CS(=O)(=O)Nc1cccc(-c2cnc3ccccc3n2)c1	20.6µM*	-6.4%	i	-0.3%	i	-1.8%
Cc1ccc(NC(=O)c2sc3ncn(CC(=O)N4CCN(c5ccccn5)CC4)c(=O)c3c2C)cc1F	-17.3%	?	i	-15.1%	i	0.3%
Cc1cccc(-c2nc3c(c(SCC(=O)N4CCOCC4)n2)Cc2c(CO)cnc(C)c2O3)c1	3.66µM*	?	14.6µM*	?	i	?
COc1ccc(N(CC(=O)NC2CCCCC2)C(=O)CNC(=O)c2ccco2)cc1	-18.9%	0.3%	i	-3.2%	i	-3.7%
C[C@H]1CN([C@@H](C)CO)S(=O)(=O)c2ccc(-c3ccccc3)cc2O[C@H]1CN(C)C(=O)C1CCC1	14.6µM*	?	i	-3.4%	i	-6.4%
O=[N+]([O-])c1ccc2c(c1)C(=NO)c1cc(Cl)c(Cl)cc1-2	?	?	?	17.7%	?	5.3%
COc1cccc(N2CCN(C(=O)c3cc4c(=O)n(Cc5cccs5)ccc4nc3C)CC2)c1	?	23.1µM*	i	/	i	/
CC(C)c1ccc(NCCC(=O)c2ccc(Br)cc2)cc1	-20.3%	-18.6%	i	25.9%	?	14.6%
CCS(=O)(=O)c1ccc(-c2csc(-c3ccccc3Cl)n2)c(Cl)c1Cl	23.1µM*	?	i	17.0%	i	10.5%
Cc1cccc(NC(=O)Cn2cc(C(=O)C3CCCCC3)c3ccccc32)c1	?	?	i	/	i	/
Cn1c(=O)c2c(ncn2CCOc2ccc(Br)cc2)n(C)c1=O	16.4µM*	?	i	-2.0%	?	-4.8%
S=C1NCN(Cc2ccco2)CN1CCc1ccccc1	?	?	i	11.9%	i	8.8%
CCC(C)NCCOCCOc1cc(C)c(Cl)c(C)c1 (centres undefined)	14.6µM*	25.9µM*	?	20.6µM*	?	20.6µM*
CCc1nnc(NC(=O)CSc2nnc(CNc3ccc(F)cc3)n2C2CCCCC2)s1	-1.4%	0.7%	i	-0.3%	?	-0.4%
Cc1cc(Cn2nnc3ccccc32)c(O)c(C(C)(C)C)c1	16.4µM*	16.4µM*	i	-10.0%	i	-4.2%
Cc1ccc(NC(=O)c2sc3nc(-c4ccc(F)cc4)ccc3c2N)cc1F	20.6µM*	11.6µM*	i	/	i	/
Cc1cc(S(=O)(=O)N2CCCCC2)c(C)s1	1.9%	-1.4%	i	0.7%	i	0.0%
Cc1ccnc2c([N+](=O)[O-])cccc12	?	22.4µM*	i	/	i	/
CCOC(=O)C1(C)CCCN(C(=O)c2ccc(OC)cc2OC)C1 (centres undefined)	3.6%	5.9%	i	3.2%	i	16.5%
Oc1cc(-c2nc3ccccc3s2)cc2c1OCCN(Cc1cccn1-c1nccs1)C2	?	3.1%[9.04 µM]	/	/	/	/
Cc1ccc(C)c(CSc2nnc3[nH]c(=O)cc(C)n23)c1	4.0%	9.8%	/	/	/	/
COC(=O)c1ccc2c(=O)n(Cc3ccc(C(=O)NCCCN4CCC(C)CC4)cc3)c(=S)[nH]c2c1	16.4µM*	20.6µM*	i	?	?	?
COc1ccc(-c2ccc3nnc(SCC(N)=O)n3n2)cc1	0.3%	-11.0%	i	-0.1%	i	2.7%
SMILES	TDP1 cell noCPT	DT40 TDP1 CPT	KB-3-1 tox	HT1080-NT tox	KB-V1 MDR tox	HT1080 IDH1KD tx
COc1cc(Cl)c(C)cc1NC(=O)c1cc(S(=O)(=O)N2CCCC2)ccc1F	4.9%	5.9%	i	/	i	/
CN(NC(=O)c1cccc(Cl)c1)c1nc(-c2ccccc2)nnc1C(F)(F)F	11.6µM*	18.4µM*	23.1µM*	-20.9%	?	-24.9%
N/C(=N\OC(=O)c1ccc(Cl)cc1)c1ccccn1	-3.6%	-8.8%	i	0.0%[9.24 µM]	i	?
CC(C)C(=O)N(c1cc2sc(=O)oc2c2ccccc12)S(=O)(=O)c1cccs1	11.6µM*	18.4µM*	i	11.2µM*	?	?
Cc1ccc(/C=N/NC(=O)c2cc3c(ccc4ccccc43)o2)cc1[N+](=O)[O-]	?	25.9µM*	i	12.7%	i	3.1%
COc1ccc(OCC(O)Cn2c(NCCO)nc3c2c(=O)n(C)c(=O)n3C)cc1 (centres undefined)	10.3µM*	9.2µM*	/	/	/	/
Cc1ccc2c(c1)C(c1ccc(F)cc1)N(C(=O)c1cccc(C(F)(F)F)c1)CC(=O)N2 (centres undefined)	?	?	i	/	i	/
COc1ccc(CCNC(=O)CNCCc2ccc(F)cc2)cc1	?	-18.7%	i	-4.3%	i	5.6%
COc1ccc(-c2nn(-c3ccccc3)cc2/C=N/NC(=O)c2ccc(Br)o2)cc1	20.6µM*	20.6µM*	?	-15.1%	?	-29.6%
CN(C(=O)CCn1c(=S)oc2ccccc21)c1ccc(F)cc1	?	1.6%	i	-4.1%	i	4.0%
CCOC(=O)Cn1cc(Cn2c3ccccc3c(=O)n2C(C)C)nn1	-8.4%	-9.5%	i	16.1%	i	17.0%
CC1CCCN(Cc2nc3c(c(=O)n(C)c(=O)n3C)n2CCCc2ccccc2)C1 (centres undefined)	18.4µM*	20.6µM*	i	-2.1%	?	-1.1%
CN(N)c1nc(-c2ccccc2)nnc1C(F)(F)F	-17.3%	-6.2%	i	-1.1%	i	8.1%

Assay outcomes as filed in PubChem.
